Experimental data published in PubChem BioAssay (Tox21).
Records with an inconclusive call do not appear. Calls of active or inactive are those of the source. Unless noted, the call rests on the fitted dose curve; in most records, active means well fitted curve in the direction sought with a large enough effect in the repeat runs; inconclusive means weak or mixed curves; inactive means no such curve, though single readings can be large; an effect the other way counts as inactive or inconclusive.

Assays:
[1] = qHTS RealTime-Glo MT Cell Viability Assay in HepG2 cells - 16 hour (AID 1224885); further: nearly all actives have a fitted effect of over 50% in size
Outline: (§1)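 Real-time, nonlytic viability: 600 HepG2 cells/well mixed with NanoLuc enzyme plus prosubstrate; 5 h settle, compound (DMSO) added by pintool; luminescence monitored over 40 h at 37 C.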

[2] = qHTS RealTime-Glo MT Cell Viability Assay in HEK293 cells - 24 hour (AID 1224886); further: top concentration of the series differs between compounds; nearly all actives have a fitted effect of over 50% in size
Outline: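 Cells + reagent dispensed (600 cells/well, HEK293) → 5 h at 37 C/5% CO2 → 23 nL compound in DMSO pinned → 40 h at 37 C → luminescence read at 0, 8, 16, 24, 32, 40 h.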

[3] = qHTS RealTime-Glo MT Cell Viability Assay in HEK293 cells - 8 hour (AID 1224887); further: top concentration of the series differs between compounds; nearly all actives have a fitted effect of over 50% in size
Outline: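 Luminescence, which tracks viable cell number through reduction of the prosubstrate to a NanoLuc substrate, was read over continuous 37 C culture. Cells (600/well) were premixed with reagent and rested 5 h before 23 nL of compound in DMSO was pinned.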

[4] = qHTS RealTime-Glo MT Cell Viability Assay in HepG2 cells - 0 hour (AID 1224889); further: nearly all actives have a fitted effect of over 50% in size
Outline: as §1

[5] = A CellTox Green Cytotoxicity Assay to monitor cytotoxicity in HepG2 cells - 8 hour (AID 1224890); further: nearly all actives have a fitted effect of over 45% in size
Outline: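 Real-time cytotoxicity: fluorescence of a cell-impermeant cyanine dye binding DNA of dead HepG2 cells, measured repeatedly (0–40 h) during compound exposure at 37 C. Cells seeded 600/well with reagent, dosed after 5 h.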

[6] = qHTS assay to identify small molecule antagonists of the estrogen receptor alpha (ER-alpha) signaling pathway using the BG1 cell line in the presence of 0.1 nM 17-beta-estradiol - cell viability counter screen (AID 1259241); further: nearly all actives have a fitted effect of over 40% in size
Outline: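 VM7Luc4E2 cells (endogenous ER-alpha, 4×ERE-luciferase), hormone-starved 5 days in charcoal-stripped FBS, were treated with compounds plus 0.1 nM 17beta-estradiol for 22 hr at 37C; viability read in same wells as CellTiter-Fluor live-cell protease fluorescence.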

[7] = qHTS assay to identify small molecule antagonists of the androgen receptor (AR) signaling pathway using the MDA cell line in the presence of 0.5 nM R1881 - cell viability counter screen (AID 1259242); further: nearly all actives have a fitted effect of over 45% in size
Outline: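 Live-cell protease activity was measured by CellTiter-Fluor fluorescence after 30 min. Before that, MDA-kb2 MMTV-luciferase cells had 16 hr at 37C without CO2, exposed to test compounds and 0.5 nM R1881 final.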

[8] = qHTS assay to identify small molecule HDAC inhibitors (AID 1259364); further: top concentration of the series differs between compounds; nearly all actives have a fitted effect of over 45% in size
Outline: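 Luminescence read after 30 min room-temperature HDAC-Glo incubation measures cellular class I/II HDAC activity. Compounds were applied for 2 hr at 37 C to HCT-116 wild-type cells seeded the day before.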

[9] = qHTS assay to identify small molecule HDAC inhibitors - cell viability counter screen (AID 1259365)
Outline: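 Wild-type HCT-116 cells were seeded at 1,500 per well, incubated overnight at 37 C, then exposed to compounds in DMSO for 2hr. Viability was read by CellTiter-Glo luminescence after 30min at room temperature.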

[10] = qHTS assay to identify small molecule agonists of the sonic hedgehog signaling (Shh) pathway - cell viability counter screen (AID 1259366); further: nearly all actives have a fitted effect of over 50% in size
Outline: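 NIH/3T3-derived 3T3 Gli1-Luc cells (stable Gli1-responsive firefly luciferase reporter) were seeded, rested 4 hr at 37 C/5% CO2, then exposed to compounds in DMSO for 24 hr; viability was read by CellTiter-Fluor fluorescence in the same wells.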

[11] = qHTS assay to identify small molecule antagonists of the sonic hedgehog signaling (Shh) pathway - cell viability counter screen (AID 1259367); further: nearly all actives have a fitted effect of over 55% in size
Outline: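 Tox21 library chemicals were tested on a Gli1-Luc NIH/3T3 clone (2,000 cells/well) stimulated by conditioned medium; viability was quantified as fluorescence from CellTiter-Fluor reagent added at 23 hr.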

[12] = qHTS assay to identify small molecule agonists of the sonic hedgehog signaling (Shh) pathway (AID 1259368; calls by dose curve; further: series mostly up to about 92 µM; nearly all actives have a fitted effect of over 15% in size)
Outline: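 Luminescence was read after 30 min at room temperature with luciferase reagent. Before that, 3T3Gli1-Luc cells (NIH/3T3 clone, stable Gli1-Luc reporter; 2,000/well) were exposed to compounds for 24 hr at 37C, 5% CO2, compounds being added 4 hr post-plating.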

[13] = qHTS assay to identify small molecule antagonists of the sonic hedgehog signaling (Shh) pathway (AID 1259369; calls by dose curve; further: nearly all actives have a fitted effect of over 45% in size)
Outline: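 Antagonist mode: compound added to 3T3 Gli1-Luc cells followed by conditioned-medium stimulation, 24 h at 37 C, 5% CO2. Inhibition taken as loss of Gli1-driven luciferase luminescence.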

[14] = target: Estrogen receptor beta (Homo sapiens) (UniProt Q92731); assay: qHTS assay to identify small molecule agonists of the estrogen receptor beta (ER-beta) signaling pathway (AID 1259377; active means well fitted activation curve with a large enough effect in the signal ratio in the repeat runs, not every such curve was filed as active; the % refers to the signal ratio)
Outline: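 ER-beta-UAS-bla HEK293T (GripTite) cells carrying a UAS-driven beta-lactamase reporter, in medium with 2% charcoal-stripped FBS, were exposed to compounds for 16 hr at 37C; LiveBLAzer B/G FRET substrate was then added and fluorescence read after 2 hours at room temperature.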

[15] = target: Estrogen receptor beta (Homo sapiens) (UniProt Q92731); assay: qHTS assay to identify small molecule antagonists of the estrogen receptor beta (ER-beta) signaling pathway (AID 1259378; active means well fitted inhibition curve with a large enough effect in the signal ratio in the repeat runs, not every such curve was filed as active; the % refers to the signal ratio; further: potency means the concentration at half of the fitted maximal effect)
Outline: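 ER-beta-UAS-bla HEK293T cells in 2% charcoal-stripped FBS medium treated with compound plus 1nM final 17-beta-estradiol for 16 hr at 37C. Beta-lactamase reporter read by FRET substrate fluorescence after 2 hours at room temperature.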

[16] = qHTS assay to identify small molecule agonists of the androgen receptor (AR) signaling pathway in the presence of an antagonist - cell viability counter screen (AID 1259379);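 further: MDA-kb2 human breast cancer cells carrying an MMTV luciferase reporter; series mostly up to about 92 µM; nearly all actives have a fitted effect of over 25% in size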
Outline: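 Cytotoxicity counter-screen run in the same wells as the nilutamide-challenged (3.0 µM final) AR agonist assay in MDA-kb2 cells. Compounds tested at 15 concentrations for 16 h, 37 °C without CO2; CellTiter-Fluor fluorescence read.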

[17] = qHTS assay to identify small molecule phospholipidosis (PLD) inducers (AID 1259344; active means well fitted curve in the direction sought with a large enough effect; an effect the other way counts as inactive or inconclusive)
Outline: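 Image-based: LipidTOX Red pit count/intensity per well and per cell; HepG2, 24 h compound at 37 C, PFA fixation, Hoechst counterstain.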

[18] = A CellTox Green Cytotoxicity Assay to monitor cytotoxicity in HEK293 cells - 16 hour (AID 1224888); further: nearly all actives have a fitted effect of over 35% in size
Outline: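 Fluorescence from a DNA-binding dye excluded by viable cells was measured repeatedly in the same HEK293 wells (600 cells/well) during continuous compound exposure at 37 C. Each assay gives one read point: 0, 8, 16, 24, 32 or 40 h.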

[19] = target: Estrogen receptor (Homo sapiens) (UniProt P03372); assay: qHTS assay to identify small molecule antagonists of the estrogen receptor alpha (ER-alpha) signaling pathway using the BG1 cell line in the presence of 0.1 nM 17-beta-estradiol (AID 1259244); further: nearly all actives have a fitted effect of over 50% in size
Outline: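 Luciferase luminescence (ONE-Glo, 30 min at room temperature) was read after 22 hr at 37C exposure to compounds plus 17beta-estradiol at 0.1 nM final. Cells were VM7Luc4E2 with endogenous ER-alpha and an ERE-driven luciferase, pre-cultured 5 days in hormone-depleted medium.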
On the % scale 0 is the no-effect control and ±100 the full control effect.

Estrogen receptor beta (Homo sapiens), sequence (Q92731 whole entry, looked up): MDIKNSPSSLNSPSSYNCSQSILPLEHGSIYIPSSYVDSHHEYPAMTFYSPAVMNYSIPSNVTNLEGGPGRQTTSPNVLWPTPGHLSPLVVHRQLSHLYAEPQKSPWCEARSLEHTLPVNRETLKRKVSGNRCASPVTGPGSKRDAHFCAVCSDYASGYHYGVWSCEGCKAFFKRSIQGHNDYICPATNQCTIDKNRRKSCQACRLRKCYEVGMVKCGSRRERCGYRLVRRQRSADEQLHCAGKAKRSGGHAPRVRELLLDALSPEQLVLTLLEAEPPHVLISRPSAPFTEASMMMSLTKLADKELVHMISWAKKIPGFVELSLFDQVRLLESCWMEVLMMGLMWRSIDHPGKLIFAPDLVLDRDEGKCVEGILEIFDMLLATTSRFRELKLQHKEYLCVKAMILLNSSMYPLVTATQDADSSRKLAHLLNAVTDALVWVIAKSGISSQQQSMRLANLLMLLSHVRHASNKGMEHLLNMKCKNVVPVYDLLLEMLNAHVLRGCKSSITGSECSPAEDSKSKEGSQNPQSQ
Estrogen receptor (Homo sapiens), sequence (P03372 whole entry, looked up): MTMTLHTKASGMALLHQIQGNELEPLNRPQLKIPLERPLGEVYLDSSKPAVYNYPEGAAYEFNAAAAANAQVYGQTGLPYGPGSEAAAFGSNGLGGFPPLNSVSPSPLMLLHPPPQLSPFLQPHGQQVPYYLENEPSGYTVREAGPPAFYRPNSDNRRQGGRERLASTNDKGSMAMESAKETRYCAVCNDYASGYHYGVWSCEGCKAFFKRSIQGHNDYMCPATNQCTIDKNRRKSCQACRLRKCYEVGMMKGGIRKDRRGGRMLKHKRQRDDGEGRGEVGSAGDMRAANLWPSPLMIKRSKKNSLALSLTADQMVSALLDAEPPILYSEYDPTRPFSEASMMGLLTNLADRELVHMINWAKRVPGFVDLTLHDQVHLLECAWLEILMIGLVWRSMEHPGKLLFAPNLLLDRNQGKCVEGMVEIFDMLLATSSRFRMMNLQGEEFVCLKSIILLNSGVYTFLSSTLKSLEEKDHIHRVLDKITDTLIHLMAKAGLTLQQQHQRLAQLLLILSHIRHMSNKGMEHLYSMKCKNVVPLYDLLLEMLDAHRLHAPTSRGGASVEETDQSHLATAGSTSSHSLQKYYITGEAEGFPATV

Cc1cccnc1
inactive: outcome [1] | Potency [2] | Potency [3] | Potency [4] | Potency [5] | Potency [6] | outcome [7] | Potency [8] | outcome [9] | Potency [10] | Potency [11] | outcome [12] | Potency [13] | Potency [14] | Potency [15] | Potency [16]

O=c1[nH]c(=O)n([C@H]2CCCO2)cc1F
inactive: outcome [1] | Potency [2] | Potency [3] | Potency [4] | Potency [5] | Potency [6] | outcome [7] | outcome [17] | Potency [8] | outcome [9] | Potency [10] | Potency [11] | outcome [12] | Potency [13] | Potency [15] | Potency [16]

O=C1CCC(N2C(=O)c3ccccc3C2=O)C(=O)N1 (stereo unspecified)
inactive: outcome [1] | Potency [2] | Potency [3] | Potency [4] | Potency [5] | Potency [6] | outcome [7] | outcome [17] | Potency [8] | outcome [9] | Potency [11] | outcome [12] | Potency [13] | Potency [14] | Potency [15]

CCCCC(CC)COC(=O)CS (stereo unspecified)
inactive: outcome [1] | Potency [2] | Potency [3] | outcome [18] | Potency [4] | Potency [5] | Potency [6] | outcome [7] | Potency [8] | outcome [9] | Potency [10] | Potency [11] | outcome [12] | Potency [13] | Potency [16]

CCCCC(CC)COC(=O)C(C#N)=C(c1ccccc1)c1ccccc1 (stereo unspecified)
inactive: outcome [1] | Potency [2] | Potency [3] | Potency [4] | Potency [5] | Potency [6] | outcome [7] | outcome [17] | Potency [8] | outcome [9] | Potency [11] | outcome [12] | Potency [13] | Potency [14] | Potency [16]
active: Potency [15] 19.3 µM

CC[C@H](C)C(=O)O[C@H]1C[C@@H](C)C=C2C=C[C@H](C)[C@H](CC[C@@H]3C[C@@H](O)CC(=O)O3)[C@H]21
inactive: outcome [1] | Potency [2] | Potency [3] | Potency [4] | Potency [5] | Potency [6] | outcome [7] | Potency [19] | outcome [17] | Potency [8] | outcome [9] | Potency [11] | outcome [12] | Potency [14] | Potency [16]

C=CCNC(N)=S
inactive: outcome [1] | Potency [2] | Potency [3] | Potency [4] | Potency [5] | Potency [6] | outcome [7] | outcome [17] | Potency [8] | outcome [9] | Potency [10] | Potency [11] | outcome [12] | Potency [13] | Potency [14] | Potency [15] | Potency [16]

CCOC(=O)NNc1nncc2ccccc12
inactive: outcome [1] | Potency [2] | Potency [3] | Potency [4] | Potency [5] | Potency [6] | outcome [7] | Potency [19] | PLD induction [17] -1.23% [at 7.66 µM] | Potency [8] | outcome [9] | Potency [10] | Potency [11] | outcome [12] | Potency [13] | Potency [16]
